SMILES strings stand for the structures. Inconclusive results are not listed. The source made the active and inactive calls. Calls come from the whole dose curve; as a rule, active = well fitted cell-killing curve with a large enough effect; inconclusive = small, poorly fitted or top-dose-only effect; inactive = flat fitted curve, though single readings scatter.
% is set by controls: 0 for no effect and ±100 for the full control effect; potency is the fitted concentration of half-maximal effect.

The test can be described thus: qHTS of pediatric cancer cell lines to identify multiple opportunities for drug repurposing: Primary screen for control Hh wild type fibroblast cells (AID 1347106).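 For activity change, negative = cytotoxic: a drop in luminescence marks cytotoxicity and a rise apparent proliferation.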 Note: nearly all actives have a fitted effect of over 55% in size. The conditions noted are these: Hh wild-type fibroblast viability, CellTiter-Glo luminescence, 48 h; series mostly up to 46 µM; activity change, negative = cytotoxic: at the top concentration. The source says:
Drug repurposing or repositioning has been offered as a strategy for drug development in oncology programs. This approach has special potential for childhood cancers and other rare or orphan diseases, where the expected return on new drug development has been a disincentive to pharmaceuticals.
In this project we exploit the poly-pharmacology of drugs to discover new indications via phenotypic screening of a panel of 19 well-characterized cell lines derived from solid tumors seen in children and adolescents. The goal is to identify approved drugs with previously unrecognized anticancer properties that has the potential to reveal new mechanisms and biological processes involved in carcinogenesis or drug resistance. We employed a titration-based paradigm (quantitative high-throughput screening or qHTS), where all compounds were tested at multiple concentrations for their effect on cell viability. Concentration-response curves (CRCs) were derived directly from the primary screen, and both potency and efficacy values were used to identify compounds with robust bioactivity profiles. We screened the NIH Chemical Genomics Center (NCGC) Pharmaceutical Collection (NPC) and Mechanism Interrogation Plate (MIPE) small molecule collections of approved and investigational compounds against these cell lines; and measured metabolically active cells after 48 hours of compound treatment as a proxy for cell viability.
Assay Submitter: Nathalia J. Martinez, National Center for Advancing Translational Sciences, National Institutes of Health, Rockville, MD, USA; email: natalia.martinez@nih.gov
[1] Shen, M et al. Quantitative high-throughput phenotypic screening of pediatric cancer cell lines identifies multiple opportunities for drug repurposing. Oncotarget 2017 Dec 19;9(4):4758-4772. PMID 29435139.
The cells were obtained from University of North Carolina (UNC), Pediatric Preclinical Testing Program (PPT), and Coriell Institute (CI).
qHTS cell viability assay:
Cells were assayed in growth media at a density of 500-1,000 cells/well. Five microliters of cells were dispensed into 1,536-well, white, solid-bottom, TC-treated plates (Greiner Bio One) using a multidrop dispenser and incubated at 37 degrees C, 5% CO2, under a humidified atmosphere for 5 hours. Twenty-three nanoliters of compounds and controls (neutral control DMSO or positive control bortezomib at final concentration of 2.3 µM) were subsequently transferred by Kalypsys pintool. For primary screens, the MIPE collection was tested at 11-point dilutions (final concentrations range from 0.78 nM to 46 µM) and the NPC collection at 8-point dilutions (final concentrations range from 0.59 nM to 46 µM). Compounds tested in follow-up screens were assayed at 11-point dilutions. Cells were incubated for 48 hours, followed by addition of 3 µL of CellTiter-Glo (Promega). After a 15 min incubation at room temperature, samples were analyzed for luminescence intensity using a ViewLux High-throughput CCD imager equipped with clear filters.
A general note: qHTS replaces the single test concentration by a dilution series.
With `CN1CCc2cc(Cl)c(O)cc2[C@H]2c3ccccc3CC[C@@H]21`, the “activity change, negative = cytotoxic” value is 8.17% (inactive). Take `Nc1ccc(N)cc1`: the “activity change, negative = cytotoxic” value was -2.67% (inactive).

With `CC(=O)OC1(c2ccccc2)CCN(CCc2ccccc2)CC1`, the “activity change, negative = cytotoxic” value is -0.485% [at 92.7 µM] (inactive).

Turning to `C=CCOC(Cn1ccnc1)c1ccc(Cl)cc1Cl` (stereo not given), the “activity change, negative = cytotoxic” value was -2.83% (inactive). With `CCC1(CC)C(=O)NC(=O)NC1=O`, the “activity change, negative = cytotoxic” value is 2.56% (inactive). For the compound `Cc1ncc2n1-c1ccc(Cl)cc1C(c1ccccc1F)=NC2`, the “activity change, negative = cytotoxic” value was 11.2% (inactive).

Take `CCOC(=O)c1cncn1C(C)c1ccccc1` (stereo not given): the “activity change, negative = cytotoxic” value was 9.84% (inactive). Same read-out and setting: the value for `C=CC[C@]1(O)CC[C@H]2[C@@H]3CCC4=CC(=O)CCC4=C3C=C[C@@]21C` was 4.02% (inactive). On the same count and under the same terms, the value for `N#Cc1nn(-c2c(Cl)cc(C(F)(F)F)cc2Cl)c(N)c1S(=O)C(F)(F)F` (stereo not given) was 5.47% (inactive). On the same count and under the same terms, as for `C[C@H]1CNCCc2ccc(Cl)cc21`, the figure is -0.118% (inactive).

Consider `CC1Sc2c(C(=O)O)c(=O)c3cc(F)c(N4CCNCC4)cc3n21` (stereo not given), for which the “activity change, negative = cytotoxic” value was 11.1% (inactive).

In the case of `C1CN2CCC1CC2`, the “activity change, negative = cytotoxic” value is 7.27% (inactive).

For `CCN(Cc1ccc(Cl)nc1)/C(=C/[N+](=O)[O-])NC`, the “activity change, negative = cytotoxic” value is 2.55% (inactive). With `Oc1ccc([C@H]2CNCc3c2ccc(O)c3O)cc1O`, the “activity change, negative = cytotoxic” value is -5.53% (inactive). The same measure, in the same setting: as for `Clc1ccc(CSC(Cn2ccnc2)c2ccc(Cl)cc2Cl)cc1` (stereo not given), the figure is -1.3% (inactive). For the compound `CC(C)(O)C(Cl)(Cl)Cl`, the “activity change, negative = cytotoxic” value is 1.18% (inactive). The same measure, in the same setting: the value for `C[C@]12CC[C@H]3[C@@H](CC=C4C[C@@H](O)CC[C@@]43C)[C@@H]1CC[C@@H]2O` was -6.32% (inactive). The same measure, in the same setting: the value for `CC(CC(C(N)=O)(c1ccccc1)c1ccccc1)N(C)C` (stereo not given) was 13.3% (inactive); that for `COc1ccc2c3c1O[C@H]1[C@@H](O)C=C[C@H]4[C@@H](C2)N(C)CC[C@@]341` was -23.9% [at 92.7 µM] (inactive); that for `CC(C)[N+](C)(CCC(C(N)=O)(c1ccccc1)c1ccccc1)C(C)C` was 6.25% (inactive). On to `CN1C(=O)CN=C(c2ccccc2)c2cc(Cl)ccc21`, for which the “activity change, negative = cytotoxic” value is 4.28% (inactive). The same measure, in the same setting: as for `C[C@H]1C(=O)O[C@@H]2CCN3CC=C(COC(=O)[C@](C)(O)[C@]1(C)O)[C@H]23`, the figure is 1.02% (inactive). `C[C@]12C=CC(=O)C=C1CC[C@@H]1[C@@H]2CC[C@@]2(C)[C@H]1CC[C@]2(C)O`: the “activity change, negative = cytotoxic” value was 6.83% (inactive). On the same count and under the same terms, as for `O=C(N[C@H]1N=C(c2ccccc2F)c2cccc3c2N(CC3)C1=O)c1cc2ccccc2[nH]1`, the figure is 14.7% (inactive); as for `CCOC(C(=O)OCCN(C)C)(c1ccccc1)c1ccccc1`, -2.23% (inactive); as for `C#C[C@]1(O)CC[C@H]2[C@@H]3CCC4=CC(=O)CCC4=C3C=C[C@@]21CC`, -6.67% (inactive). The same measure, in the same setting: the value for `CNC(C)Cc1ccccc1OC` (stereo not given) was -3.59% (inactive). Still for that read-out and setting: the value for `C=CCN1CC[C@]23CCCC[C@H]2[C@H]1Cc1ccc(O)cc13` was -2.48% (inactive); that for `CCC(=O)O[C@H]1CC[C@H]2[C@@H]3CCC4=CC(=O)CC[C@]4(C)[C@H]3CC[C@]12C` was 13.6% (inactive); that for `CCN(CC)Cc1nccn1-c1ccc([N+](=O)[O-])cc1C(=O)c1ccccc1Cl` was 6.55% (inactive).

Turning to `NC1(c2ccccc2)CCCCC1`, the “activity change, negative = cytotoxic” value is 1.19% [at 92.7 µM] (inactive). As for `O=c1[nH]c2cc(Cl)ccc2n1C1CCNCC1`, the “activity change, negative = cytotoxic” value is 2.66% (inactive). Take `Clc1ccc(C(OCCN2CCCCC2)c2ccccc2)cc1` (stereo not given): the “activity change, negative = cytotoxic” value was -12.4% (inactive). For the compound `ClC1=C(Cl)C2(Cl)C(CBr)CC1(Cl)C2(Cl)Cl` (stereo not given), the “activity change, negative = cytotoxic” value was 0.409% (inactive).

For the compound `c1ccc2c(c1)Sc1ccccc1N2CC1CN2CCC1CC2` (stereo not given), the Potency was 23.7 µM (active). With `CCC(=O)OC1(c2ccccc2)CCN(C)CC1`, the “activity change, negative = cytotoxic” value was -0.461% [at 92.7 µM] (inactive). On the same count and under the same terms, the value for `COP(=S)(OC)Oc1ccc(Sc2ccc(OP(=S)(OC)OC)cc2)cc1` was -6.44% (inactive); that for `CC(Cc1ccccc1)NCCCCl` (stereo not given) was 1.7% (inactive); that for `CN(C)C(=O)Oc1cc(OC(=O)N(C)C)cc(C(O)CNC(C)(C)C)c1` (stereo not given) was -2.66% (inactive). Take `C[N+](C)(C)CCOC(=O)C(O)(c1ccccc1)c1ccccc1`: the “activity change, negative = cytotoxic” value was 4.72% (inactive).
